High-throughput results from PubChem BioAssay.
This is a sample that favours compounds with a hit; in the whole collection about 4.7% have one here.
TGFb SMAD3 inh: TGF-b pathway inhibition; HepG2 CAGA-GFP TGF-b/SMAD3 reporter, GFP fluorescence, 18 h; TGF-beta stimulated, 500 pg/mL final; Potency, µM (titrated, usually from 46.1 µM), for the others: top-dose activity, negative = inhibition, hits mostly inhibitors; hit rate 1.2% among 410,000; AID 588855; note: potency is the fitted concentration of half-maximal effect; % is set by controls: 0 for no effect and ±100 for the full control effect; nearly all actives have a fitted effect of over 65% in size
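Read-out: total well GFP (ex488/em500-530) summed from mean per-cell fluorescence. Cells: HEPG2 CAGA-GFP, 1% FBS DMEM, 18 h at 37 degrees C with 500 pg/mL final TGF-beta. Unstimulated wells served as the full-inhibition control; stimulated DMSO wells = 0%.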
D3 ag: activates the human D3 dopamine receptor | D3R DiscoveRx beta-arrestin cells, luminescence, 90 min | max activation, % | P35462 | hit rate 0.58% among 410,000; in the data active = max activation above about 30%; note: 0% is about no effect
Target sequence (P35462 whole entry, looked up): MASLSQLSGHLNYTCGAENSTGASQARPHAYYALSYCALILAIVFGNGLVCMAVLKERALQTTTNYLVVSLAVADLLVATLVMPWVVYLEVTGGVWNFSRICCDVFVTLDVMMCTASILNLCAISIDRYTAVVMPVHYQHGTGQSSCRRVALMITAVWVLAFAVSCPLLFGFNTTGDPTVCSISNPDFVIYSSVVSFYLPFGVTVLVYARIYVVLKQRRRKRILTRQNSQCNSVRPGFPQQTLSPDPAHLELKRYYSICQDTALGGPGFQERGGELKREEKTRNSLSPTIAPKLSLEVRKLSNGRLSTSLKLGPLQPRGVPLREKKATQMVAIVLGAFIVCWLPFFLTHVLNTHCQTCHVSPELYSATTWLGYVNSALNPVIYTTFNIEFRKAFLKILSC
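Agonist-mode cell screen: cells plated at 1500/well and incubated overnight at 37 °C, then exposed to library compounds for 90 min at 37 °C. Detection reagent was added for 30–60 min at room temperature, and luminescence was read.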
S2 tox: viability counter-screen for ATXN expression inhibitors. AID 651635. hit rate 0.49% among 400,000. S2 cells (HEK-293 line with an ATXN2-luciferase reporter) viability, CellTiter-Fluor protease fluorescence, 24 h. Potency, µM (highest dose often 56.7 µM), hits mostly cytotoxic; note: potency is the fitted concentration of half-maximal effect; nearly all actives have a fitted effect of over 40% in size
DRD3 antagonist: D3 dopamine receptor (human) antagonism | D3R cells, DiscoveRx beta-arrestin luminescence, antagonist mode; active compounds read low | max response, negative = inhibition, % | P35462 | hit rate 2.5% among 360,000; in the data active = max response below about -50%; inconclusive = no clear call, values can overlap the other calls; note: % is set by controls: 0 for no effect and ±100 for the full control effect
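Cells plated overnight at 1500 cells/well, then exposed to library compounds with dopamine controls for 90 minutes at 37 degrees C. DiscoveRx reagent added for 30–60 minutes at room temperature; luminescence read, quantitative HTS format.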
HepG2 viability: counter-screen for TGF-b inhibitors: cytotoxicity in HepG2 cells; HepG2 CAGA-GFP viability, ATP luminescence, 18 h; Potency, µM (highest dose often 46.1 µM), without a hit: at the highest dose activity change, negative = cytotoxicity, usual class: cytotoxic; hit rate 0.76% among 410,000; note: potency is the fitted concentration of half-maximal effect
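HepG2 CAGA-GFP cells (1000/well, DMEM with 1% FBS) received compound, then TGF-beta at 500 pg/mL final, and were incubated 18 hours at 37 degrees C. Viability was read by CellTiter-Glo luminescence. Media-only wells were set as complete cell-killing and DMSO as no toxicity.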
ATXN2 expr inh: reduces ATXN2 reporter expression in HEK-293 cells; HEK-293 ATXN2-luciferase reporter, luminescence, 24 h; Potency, µM (top dose mostly 57 µM), for the others: top-dose activity change, negative = inhibition, hits mostly inhibitors; hit rate 0.72% among 360,000; AID 1745845; note: potency is the fitted concentration of half-maximal effect; % is set by controls: 0 for no effect and ±100 for the full control effect; nearly all actives have a fitted effect of over 55% in size
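ATXN2-luciferase reporter cells (luciferase flanked by upstream and downstream ATXN2 gene portions) were treated 24 h at 37 °C with compounds at up to 57 uM. SteadyGlo luminescence gave expression; GF-AFC fluorescence gave viability.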
* marks the source's active call; other numbers are inactive results. Unless noted, calls come from the whole dose curve; as a rule, active = well fitted curve in the direction sought with a large enough effect; inconclusive = small, poorly fitted or top-dose-only effect, or another doubt; inactive = no such curve, though single readings can be large; an effect the other way counts as inactive or inconclusive.

How did CCCc1[nH]n(-c2nc3ccccc3s2)c(=O)c1C=NCCCOC do in these assays?
TGFb SMAD3 inh: -18%; D3 ag: 0; S2 tox: inactive; DRD3 antagonist: 4; HepG2 viability: -46%; ATXN2 expr inh: 11%

How did O=C(c1ccccc1)N1CCSc2sccc2C1=O do in these assays?
TGFb SMAD3 inh: -9%; D3 ag: -1; S2 tox: inactive; DRD3 antagonist: -1; HepG2 viability: -8%; ATXN2 expr inh: 4.7µM*

Results for Cc1cc(O)c2ccccc2c1O ?
D3 ag: 10; S2 tox: inconclusive; ATXN2 expr inh: 8.9µM*

What do the screens show for `CCCc1nc2c(=O)n(C)c(=O)nc-2n(C)n1`?
TGFb SMAD3 inh: 1.1µM*; D3 ag: -11; DRD3 antagonist: -61*; HepG2 viability: 1.1µM*; ATXN2 expr inh: 4.2µM*

How did Cc1ccc(CNC(=O)c2ccccc2NC(=O)c2nsc3ccccc23)cc1 do in these assays?
TGFb SMAD3 inh: -13%; D3 ag: -7; S2 tox: inactive; HepG2 viability: -29%; ATXN2 expr inh: 19%

How did Cc1cccc(C(=O)Nc2ccccc2OCc2cc(=O)n3c(C)csc3n2)c1 do in these assays?
TGFb SMAD3 inh: -10%; D3 ag: 5; S2 tox: inactive; HepG2 viability: 1%; ATXN2 expr inh: 2%

Results for CN(Cc1ccccc1)c1cc(Cl)nc(N)n1 ?
TGFb SMAD3 inh: 3%; D3 ag: 38*; S2 tox: inactive; DRD3 antagonist: -10; HepG2 viability: -10%; ATXN2 expr inh: -1%

How did COC(=O)[C@@H]1CCCN1Cc1ccc2c(c1)CN(Cc1ccccc1F)CCO2 do in these assays?
S2 tox: inactive

What do the screens show for `O=C(N/N=C/c1ccccc1O)NC12CC3CC(CC(C3)C1)C2`?
TGFb SMAD3 inh: 11µM*; D3 ag: -13; S2 tox: inactive; DRD3 antagonist: inconclusive; HepG2 viability: -128%; ATXN2 expr inh: 21%

How did CCc1nc2c(OCC3CCCCC3)cccn2c1N(C)C(=O)c1ccccc1F do in these assays?
TGFb SMAD3 inh: inconclusive; D3 ag: -4; S2 tox: inconclusive; DRD3 antagonist: -57*; HepG2 viability: -18%; ATXN2 expr inh: inconclusive

How did COc1cc2c(cc1OC)C(C1C(=O)CC(C)(C)CC1=O)N(C(=O)CCl)CC2 (configuration not stated) do in these assays?
TGFb SMAD3 inh: 28%; D3 ag: 10; S2 tox: inactive; DRD3 antagonist: 1; HepG2 viability: 4%

Results for COc1cc(C(C)=O)ccc1OCCN1CCC(Cc2ccccc2)CC1 ?
TGFb SMAD3 inh: -7%; D3 ag: -22; S2 tox: inactive; DRD3 antagonist: -77*; HepG2 viability: 4%; ATXN2 expr inh: -33%

How did COc1ccc(CC(N)c2csc(NC(=O)Nc3ccccc3Cc3ccccc3)n2)cc1 (configuration not stated) do in these assays?
TGFb SMAD3 inh: inconclusive; D3 ag: -12; S2 tox: inconclusive; DRD3 antagonist: inconclusive; HepG2 viability: 22µM*; ATXN2 expr inh: inconclusive

Results for Cc1ccc(NC(=O)CN2C(=O)CCn3nc(-c4cccn4C)cc32)cc1 ?
TGFb SMAD3 inh: 1%; D3 ag: 3; S2 tox: inactive; HepG2 viability: 0%; ATXN2 expr inh: 13%

What do the screens show for `CC1CCc2nc3ccccc3c(C(=O)OCC(=O)N3CCc4ccccc43)c2C1` (configuration not stated)?
TGFb SMAD3 inh: -1%; D3 ag: 2; S2 tox: inconclusive; DRD3 antagonist: 39; HepG2 viability: 8%; ATXN2 expr inh: 6%

How did Cc1cc2nnc(SCC(=O)Nc3ccc(F)c(Cl)c3)n2c2ccccc12 do in these assays?
TGFb SMAD3 inh: 5%; D3 ag: 4; S2 tox: inactive; HepG2 viability: -15%; ATXN2 expr inh: 15%

Results for O=C(/C=C/c1ccccn1)NCC1Cc2cccc(-c3ncccn3)c2O1 (configuration not stated) ?
S2 tox: inactive

What do the screens show for `Oc1ccc(Cl)cc1C1=NNC(c2ccc(Cl)cc2)C1` (configuration not stated)?
TGFb SMAD3 inh: inconclusive; D3 ag: 2; S2 tox: inactive; DRD3 antagonist: 7; HepG2 viability: -25%; ATXN2 expr inh: 14%

What do the screens show for `CCOc1ccc(C2c3c(oc4ccc(C)cc4c3=O)C(=O)N2Cc2ccc3c(c2)OCO3)cc1OC` (configuration not stated)?
TGFb SMAD3 inh: -15%; D3 ag: -15; S2 tox: inactive; HepG2 viability: -3%; ATXN2 expr inh: 3%

How did Oc1cc(-c2nc3ccccc3s2)cc2c1OCCN(Cc1cccn1-c1ncccn1)C2 do in these assays?
S2 tox: inactive

What do the screens show for `N#Cc1c(NCCN)nc(-c2ccco2)c2c1CCCC2`?
TGFb SMAD3 inh: inconclusive; D3 ag: -2; S2 tox: inactive; DRD3 antagonist: 26; HepG2 viability: -29%; ATXN2 expr inh: 13µM*

Results for O=C(CCS(=O)(=O)Cc1ccc(Cl)cc1)NCCCN1CCN(c2ccccc2F)CC1 ?
TGFb SMAD3 inh: inconclusive; D3 ag: 2; S2 tox: inactive; DRD3 antagonist: -70*; HepG2 viability: -30%; ATXN2 expr inh: -18%

How did O=C(O)CC(CCc1ccccc1)OC1OC(CO)C(O)C(O)C1O (configuration not stated) do in these assays?
TGFb SMAD3 inh: -2%; D3 ag: 33*; S2 tox: inactive; DRD3 antagonist: 0; HepG2 viability: 4%; ATXN2 expr inh: 3%

What do the screens show for `O=C(CCN1C(=O)C2C3C=CC(C3)C2C1=O)N1CCN(c2ccc(F)cc2)CC1` (configuration not stated)?
TGFb SMAD3 inh: 6%; D3 ag: 5; S2 tox: inactive; DRD3 antagonist: -10; HepG2 viability: 5%; ATXN2 expr inh: 0%

Results for CCOc1cc(CNc2ccccc2)cc(Br)c1OCc1ccc(F)cc1 ?
TGFb SMAD3 inh: -6%; D3 ag: -1; S2 tox: inactive; DRD3 antagonist: -1; HepG2 viability: -1%; ATXN2 expr inh: -1%

How did Cc1ccc(C(=O)N2C(=S)C(c3ccc(F)cc3)=NC23CCN(C)CC3)cc1 do in these assays?
TGFb SMAD3 inh: inconclusive; D3 ag: -4; S2 tox: 25µM*; DRD3 antagonist: 4; HepG2 viability: -50%; ATXN2 expr inh: 22µM*
